PubChem BioAssay (NCI)
Compounds without any hit were thinned out: in the full panel of roughly 83,000, 20% have a hit.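 96-well plates, one dose, 48 hours. Percent growth reported; active if below 10.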 Values without a mark were called inactive. Activity calls are given as the source filed them.

Assays:
Assay in all cases: NCI-60 one-dose screen, 48 h (100 = growth as untreated, 0 = no growth, -100 = all killed)
Conditions in all cases: 10 µM unless noted
HCT-15 colon = system: HCT-15 colon
HT29 colon = system: HT29 colon
SNB-75 CNS = system: SNB-75 CNS
SNB-19 CNS = system: SNB-19 CNS
U251 CNS = system: U251 CNS
PC-3 prostate = system: PC-3 prostate
SK-MEL-5 melanoma = system: SK-MEL-5 melanoma
UACC-62 melanoma = system: UACC-62 melanoma
LOX IMVI melanoma = system: LOX IMVI melanoma
SK-MEL-28 melanoma = system: SK-MEL-28 melanoma
SK-MEL-2 melanoma = system: SK-MEL-2 melanoma
EKVX NSCLC = system: EKVX NSCLC
SN12C renal = system: SN12C renal
UO-31 renal = system: UO-31 renal
TK-10 renal = system: TK-10 renal
ACHN renal = system: ACHN renal
CAKI-1 renal = system: CAKI-1 renal
A498 renal = system: A498 renal
CCRF-CEM leukemia = system: CCRF-CEM leukemia
MOLT-4 leukemia = system: MOLT-4 leukemia

Row | SMILES | growth (HCT-15 colon) | growth (HT29 colon) | growth (SNB-75 CNS) | growth (SNB-19 CNS) | growth (U251 CNS) | growth (PC-3 prostate) | growth (SK-MEL-5 melanoma) | growth (UACC-62 melanoma) | growth (LOX IMVI melanoma) | growth (SK-MEL-28 melanoma) | growth (SK-MEL-2 melanoma) | growth (EKVX NSCLC) | growth (SN12C renal) | growth (UO-31 renal) | growth (TK-10 renal) | growth (ACHN renal) | growth (CAKI-1 renal) | growth (A498 renal) | growth (CCRF-CEM leukemia) | growth (MOLT-4 leukemia)
1 | COc1cc(NCCCCC(C)N)c2nccc(C)c2c1 (centres undefined) | 93.9% | 76.3% | 72% | 94.6% | 93% | 66% | 87.7% | 91.1% | 92.7% | 99.3% | 105% | 78.3% | 87.1% | 38.2% | 99.1% | 94% | 94.8% | 68.6% | 99.7% | 81.7%
2 | NC(N)=N/N=C\c1cccc(OCc2ccccc2)c1 | 45% | 1.4% (active) | 63.8% | 83.2% | 23.3% | 71.5% | 33% | 84.9% | 51% | 86% | 61.4% | 80.7% | 86.6% | 63.9% | 78.6% | 87.4% |  |  | 82.2% | 80.1%
3 | O=C1C=CC(=O)N1c1cccc(N2C(=O)C=CC2=O)c1 | 23.1% | 23.5% | 96% | 147% | 111% | 99.9% | 116% | 109% | 73.5% | 108% | 111% | 95.6% | 106% | 28.4% | 33.1% | -26% (active) | 37.3% | 111% | -22.3% (active) | 103%
4 | O=C(O)c1cn(-c2ccccc2)nc1-c1ccc(O)cc1 | 98.4% | 94.7% | 86.1% | 97.4% | 96.4% | 91.2% | 106% | 90.8% | 91.7% | 101% | 103% | 95.7% | 98.9% | 89.4% | 106% | 99.4% |  |  | 94% | 104%
5 | C=CCOc1c(Br)cc(Br)cc1Br | 62.9% | 104% | 60.7% | 50.5% | 46.8% | 65.8% | 59% | 37.2% | 64.4% | 77.8% | 69.3% | 64% | 62.9% | 28.2% | 102% | 48.7% | 76.5% |  | 43.6% | 64.6%
6 | COc1cc2c(cc1OC)C(=O)C(Br)CC2 (centres undefined) | 17.5% | 24.1% | 53% | 85.3% | 54% | 31.2% | 53.2% | 33% | -0.506% (active) | 67.7% | 81.6% |  | 44.4% | 39.4% | 53.7% | 42.1% | 10.4% | 73.6% | 3.35% (active) | 13.3%
7 | CCCN(CCC)CC(O)COc1ccccc1C(=O)Nc1ccccc1 (centres undefined) | 72.8% | 71.3% | 56.2% | 94.6% | 60.4% | 70.2% | 53.3% | 48.1% | 56.8% | 65.2% | 58% |  | 81.6% | 78.1% | 111% | 77.2% | 57.5% | 53.9% | 71.2% | 78%
8 | O=C(/C=C/c1ccccc1)C(Br)C(Br)c1ccccc1 (centres undefined) | -32.7% (active) | -53.5% (active) | 80.1% | 73.5% | 42.9% | 4.21% (active) | 38.9% | 5.9% (active) | -68.6% (active) | 11.1% | 40.9% |  | 41.4% | -88.1% (active) | -31.1% (active) | -65.9% (active) | -44.4% (active) | 85.1% | -41.4% (active) | -25% (active)
9 | Clc1cc(Br)ccc1-c1ccc(CNCC2CCNCC2)o1 | 55.1% | 31.7% | 9.93% (active) | 42.1% | 16.9% | 54.1% | 61.5% | 59.4% | 23.4% | 42.3% | 76.8% |  | 86.3% | -58.5% (active) | 32.2% | 3.97% (active) | 68.6% | 81.8% | 24% | 55.6%
10 | O=C(CN1CCN(c2ccccc2)CC1)N1CCN(c2nnc(-c3ccc(Cl)cc3)c(-c3ccc(Cl)cc3)n2)CC1 | 45.4% | 32.3% | 66.8% | 82.1% | 60.4% | 26.6% | 44.2% | 63.1% | 64.6% | 81.9% | 71.9% | 35% | 62.7% |  | 73.4% | 53.6% |  | 62.6% | 29.4% | 2% (active)
